About 2,000 (36%) of roughly 5,500 compounds were called active. About 18% were inconclusive and are not listed. The list shows a part of the results. A number with no mark means an inactive call. Rule as the data show it: active = normalized growth mostly below about 0.91 (no sharp cut-off); inconclusive = no clear call, values can overlap the other calls; inactive = mostly above about 0.92.
Experiment: chemical genetic growth profiling, strain panel (AID 1159580);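 also: tested at 20 µM; growth read once vehicle control cultures reached saturation at 30 °C; 1 = growth at the plate median or of vehicle wells; lower values mean less growth of the strain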
Conditions: S. cerevisiae deletion strains, growth OD

## Cc1cccc2nc(-c3ccccc3)oc(=O)c12
Locus YAL013W, strain DEP1, hits give low values
  normalized growth: 0.966
Locus YBR229C, strain ROT2, hits give low values
  normalized growth: 0.975
Locus YDL101C, strain DUN1, hits give low values
  normalized growth: 0.968
Locus YDR150W, strain NUM1, hits give low values
  normalized growth: 0.934
Locus YEL061C, strain CIN8, hits give low values
  normalized growth: 0.936
Locus YGR078C, strain PAC10, hits give low values
  normalized growth: 0.959
Locus YGR229C, strain SMI1, hits give low values
  normalized growth: 0.984
Locus YHR030C, strain SLT2, hits give low values
  normalized growth: 0.708
Locus YHR087W, strain rtc3, hits give low values
  normalized growth: 0.953
Locus YJL187C, strain SWE1, hits give low values
  normalized growth: 0.946
Locus YJR043C, strain POL32, hits give low values
  normalized growth: 0.971
Locus YJR075W, strain HOC1, hits give low values
  normalized growth: 0.942
Locus YKL190W, strain CNB1, hits give low values
  normalized growth: 0.987
Locus YLR039C, strain RIC1, hits give low values
  normalized growth: 0.826
Locus YLR058C, strain SHM2 (second series), hits give low values
  normalized growth: 0.968
Locus YLR085C, strain ARP6, hits give low values
  normalized growth: 0.744 (active)
Locus YLR262C, strain YPT6, hits give low values
  normalized growth: 0.942
Locus YML094W, strain GIM5, hits give low values
  normalized growth: 0.88
Locus YMR219W, strain ESC1, hits give low values
  normalized growth: 0.976
Locus YMR263W, strain SAP30, hits give low values
  normalized growth: 0.958
Locus YMR307W, strain GAS1, hits give low values
  normalized growth: 0.735
Locus YNL128W, strain TEP1, hits give low values
  normalized growth: 0.974
Locus YNL153C, strain GIM3, hits give low values
  normalized growth: 0.975
Locus YNL298W, strain CLA4 (second series), hits give low values
  normalized growth: 0.95
Locus YNL322C, strain KRE1, hits give low values
  normalized growth: 0.983
Locus YNR030W, strain Alg12, hits give low values
  normalized growth: 0.929
Locus YOL006C, strain TOP1, hits give low values
  normalized growth: 0.801
Locus YPL055C, strain LGE1, hits give low values
  normalized growth: 0.781 (active)
Locus YPL241C, strain CIN2, hits give low values
  normalized growth: 0.915
Locus YPR135W, strain CTF4, hits give low values
  normalized growth: 0.812
